Among the data in PubChem BioAssay (NCATS) are Potency and outcome values, retold here.

Activity calls are given as the source filed them. Where a call stands in place of a potency, no number is given. The call rests on the fitted dose curve; in most records, active means well fitted inhibition curve with a large enough effect; inconclusive means small, poorly fitted or top-dose-only effect; inactive means flat fitted curve, though single readings scatter. Where a SMILES comes first, the peptide text is derived from it. [ ]: non-standard residue; d: D form. ξ: configuration not given here. ξLac(3-iPr) = CC(C)CC(O)C(=O)O; NMeV = CN[CH](C(=O)O)C(C)C; βAla = NCCC(=O)O
Potency means the concentration at half of the fitted maximal effect.

The target in this assay is Luciferin 4-monooxygenase (Photinus pyralis) (UniProt P08659). The assay is described as follows: Primary firefly luciferase (FLuc) qHTS assay for identification of artifact compounds. (AID 1845220). Further: nearly all actives have a fitted effect of over 60% in size. The note with it: purified firefly luciferase, luminescence, 5 min; series mostly up to 54.1 µM. The source says:
PI: Alexander Tropsha Ph.D.
UNC Eshelman School of Pharmacy
University of North Carolina, Chapel Hill, North Carolina
Hits from high-throughput screening (HTS) of chemical libraries are often false positives due to their interference with the assay detection technology. In response to this problem, we generated the largest publicly available library of chemical liabilities and developed a free webtool to predict HTS artifacts, both of which are described herein. More specifically, we generated, curated, and integrated HTS datasets for thiol reactivity, redox activity, and luciferase (firefly and nano) activity. Using these curated datasets, we developed and validated several Quantitative Structure-Interference Relationship (QSIR) models to predict nuisance behavior. […] These models were employed for virtual profiling of the National Center for Advancing Translational Science's (NCATS) in-house library, and 256 compounds for each assay were selected for the experimental validation of nuisance behavior. The BA for these external predictions ranged from 58 to 78% for compounds within the applicability domains of the models. […] The models developed in this study, along with aggregation models previously developed by our group (SCAM Detective) were implemented in "Liability Predictor," an online tool which may be used as part of chemical library design or for triaging HTS hits. Both the models and the curated datasets are publicly available at https://liability.mml.unc.edu/.
SEQUENCE No. (e.g., 1, 2, 3, etc.); […] (e.g., Cells, Incubation, Reagent, etc.); VALUE; DESCRIPTION.
1; Reagent; 3 uL; Luciferase substrate mixture.
2; Compounds and control; 16 nL; Kalypsis pin tool (Wako USA) equipped with a 1536-well pin head.
4; Reagent; 1 uL; Luciferase enzyme.
6; Detection; Luminescence, ViewLux microplate reader.
NOTES (numbers refer to Sequence numbers above)
1. 3 uL of luciferase substrate mixture containing D-luciferin and ATP (final concentrations of 10 uM and 10 uM, respectively) in assay buffer (10 mM Mg-acetate, 0.01% Tween-20, 0.05% bovine serum albumin, 50 mM Tris acetate, pH 7.6) was dispensed into all wells of a 1536-well assay plate (solid-bottom white plate; Greiner Bio One, Monroe, NC).
2. A Wako Pin-tool (Wako Automation, Richmond, VA) was used to transfer 16 nL of compounds (consisting of 7-plates in qHTS format, final concentration range 18.3 nM to 114 uM) or control PTC124 (final concentration range 1.22 nM to 40 uM).
3. 15 min. incubation at room temperature protected from light.
4. 1 uL of luciferase enzyme (final concentration 10 nM, Photinus pyralis luciferase) or buffer was dispensed for a final assay volume of 4 uL.
5. Plates were centrifuged (121xg, 15 seconds) and incubated for 5 minutes.
6. Samples were read for luminescence on a ViewLux CCD imager (PerkinElmer). Data were normalized to no-enzyme (0% activity) and no-inhibitor (DMSO; 100%) controls and the resulting percent inhibition data were fitted to a 4-parameter Hill equation using NCATS in-house software.
In general terms: qHTS replaces the single test concentration by a dilution series.
For the compound `CC1(C)CC2C=C(C(=O)O)C3COC(=O)C(O)(CO)C23C1` (stereo not given), the Potency result is “inactive”.
Take `CC(=O)NC1C(OC(C)(C)C2CCC3(C)C=C(C4CCC5C4(C)CC(O)C4OC(C(C)(C)O)CCC45C)CCC3O2)OC(CO)C(O)C1O` (stereo not given): the Potency entry is “inactive”.
The same measure, in the same setting: under `CCCCC1CCN(CCCC(=O)c2ccccc2C)CC1` stands “inactive”.
As for `C=C1C(OC(C)=O)CCC2(C)CC3(OC)OC(=O)C(C)=C3CC12` (stereo not given), the Potency result was “inactive”.
In the case of `COc1ccc(-c2cnc(-c3cccc4c3-c3ccccc3C4=O)o2)cc1`, the Potency result was “inactive”.
`O=C(NOCC(O)CO)c1ccc(F)c(F)c1Nc1ccc(I)cc1F` (stereo not given): the Potency entry is “inactive”.
Same read-out and setting: under `C[C@H](NC(c1cccc2[nH]c(=O)c(=O)[nH]c12)P(=O)(O)O)c1ccc(Br)cc1` (stereo not given in full) stands “inactive”; under `C=C1C[C@]23C[C@H]1CC[C@H]2[C@@]1(C)CCC[C@@]2(C)C(=O)O[C@@H]([C@@H]3O)[C@@H]12`, “inactive”.
For the compound `C[C@@H]1O[C@@H](O[C@H]2[C@@H]3C=CO[C@@H](O[C@@H]4O[C@H](CO)[C@@H](O)[C@H](O)[C@H]4O)[C@@H]3[C@@]3(CO)O[C@@H]23)[C@H](OC(=O)/C=C/c2ccc(O)c(O)c2)[C@H](O)[C@H]1O`, the Potency entry is “inactive”.
In the case of `C=CC(C)(O)C(O)CC1C(C)(O)C(O)C(O)C2C(C)(C)CCCC21C` (stereo not given), the Potency entry is “inactive”.
In the case of `CC1=CC(=O)CC(C)(C)C1CCC(C)O[C@@H]1O[C@H](CO[C@@H]2OC[C@@H](O)[C@H](O)[C@H]2O)[C@@H](O)[C@H](O)[C@H]1O` (stereo not given in full), the Potency result was “inactive”.
`C[C@@H]1CN(Cc2ncccn2)C[C@H]1c1nc2c(cnn2C2CCOCC2)c(=O)[nH]1`: the Potency result is “inactive”.
Consider `Cc1ccc(NC(=O)C(=O)NC2CC(C)(C)NC(C)(C)C2)cc1`, for which the Potency entry is “inactive”.
`COc1cc2c(cc1OC)N1C(=O)C[C@]34C=CCN5CC[C@@H]2[C@@H](CC3)[C@]514`: the Potency entry was “inactive”.
With `COC(=O)CCc1cc2ccoc2c(OC)c1O[C@@H]1O[C@H](CO)[C@@H](O)[C@H](O)[C@H]1O`, the Potency result was “inactive”.
With `CC(=O)/C=C/[C@H]1[C@](C)(O)[C@@H](O)[C@H](OC(C)=O)C2C(C)(C)CCC[C@@]21C` (stereo not given in full), the Potency result was “inactive”.
As for `CS(=O)(=O)N(CC(=O)NCC1CC1)c1cc(C(F)(F)F)ccc1Cl`, the Potency entry was “inactive”.
Turning to `c1ccc(-c2ncc(CN3CCN(c4ncccn4)CC3)[nH]2)cc1`, the Potency entry is “inactive”.
Regarding `Cc1cc(C)cc(C(=O)NOCCCCCC(=O)NO)c1`, the Potency entry is “inactive”.
For `Cc1ccc(S(=O)(=O)n2ccc(-c3c(-c4ccc(Cl)cc4)noc3C)n2)cc1`, the Potency result was “inactive”.
As for `CC(=O)c1ccc2c(c1)C(O)C(C(C)(C)O)O2` (stereo not given), the Potency entry was “inactive”.
Regarding `C[C@H]1O[C@@H](O[C@H]2CC[C@@]3(C)C(CC[C@]4(C)C3CC=C3C5CC(C)(C)CC[C@]5(C(=O)O)CC[C@]34C(=O)O)C2(C)C)[C@H](O)[C@@H](O)[C@@H]1O` (stereo not given in full), the Potency result is “inactive”.
On to `CC1(CCOC2OC(CO)C(O)C(O)C2O)CCC23OC2(C1)C(O)CC1C(C)(C(=O)O)CCCC13C` (stereo not given), for which the Potency result is “inactive”.
Turning to `CNC(=O)c1cccc(-c2ccc3c(N4CCOC[C@@H]4C)nc(N4CCOC[C@@H]4C)nc3n2)c1`, the Potency entry was “inactive”.
As to `C#CC[C@H](c1nc2cc(Cl)ccc2c(=O)n1Nc1ccccc1)N(CCCN)C(=O)c1cccc(Cl)c1F`, the Potency entry is “inactive”.
Still for that read-out and setting: under `O=C(Nc1c(-c2cccs2)nc2ccccn12)c1ccc(Cl)cc1` stands “inactive”; under `COc1ccc(C2(O)CCC(N3CC[C@@H](NC(=O)CNC(=O)c4cccc(C(F)(F)F)c4)C3)CC2)cn1` (stereo not given in full), “inactive”; under `Cc1cc(O)cc(O[C@@H]2O[C@H](CO)[C@@H](O)[C@H](O)[C@H]2O)c1`, “inactive”.
Take `CC(=O)OC[C@@]12C(=O)C[C@@H](C)[C@]3(C[C@@H](c4ccoc4)O[C@H]3OC(C)=O)[C@H]1CCC[C@]21CO1`: the Potency result was “inactive”.
For `CC(Oc1ccc2[nH]nc(/C=C/c3cnn(CCO)c3)c2c1)c1c(Cl)cncc1Cl` (stereo not given), the Potency entry was “inactive”.
In the case of `Cc1cc(C)nc(NS(=O)(=O)c2ccc(NC(=S)NC(=O)COc3ccc(Br)cc3Cl)cc2)n1`, the Potency entry was “inactive”.
Turning to `CON(C)C(=O)[C@H](O)[C@H](Cc1ccccc1)NC(=O)c1cc2cc(Cl)ccc2[nH]1`, the Potency result is “inactive”.
Still for that read-out and setting: under `CC(/C=C/C1=CC2=CC(=O)C(C)(O)C(O)C2=CO1)=C\C(C)CCO` (stereo not given) stands “inactive”.
Regarding `CC(C)CC1OC(=O)C2CCCN2C(=O)CCNC(=O)C(Cc2ccccc2)NC(=O)C(C(C)C)N(C)C(=O)C(C(C)C)N(C)C1=O` (stereo not given) (cyclo([ξLac(3-iPr)][NMeV][NMeV]F[βAla]P); configuration not given here), the Potency result was “inactive”.
On the same count and under the same terms, under `CC[C@]12C=CCN3CC[C@@]4(c5cc([C@@]6(C(=O)OC)C[C@H]7C[C@@H](C(C)(F)F)CN(Cc8c6[nH]c6ccccc86)C7)c(OC)cc5N(C)[C@H]4[C@@](O)(C(=O)OC)[C@@H]1OC(C)=O)[C@@H]32` stands “inactive”; under `CCN(CC)c1ccc2c(O)c(C=Nc3ccc(CC(=O)O)c(-c4c5c(nc6ccccc46)CCC(C(=O)NN)C5)c3)c(=O)oc2c1` (stereo not given), 6.01 µM (active).
In the case of `C[C@@H]1O[C@@H](O[C@H]2[C@H](OC(=O)[C@]34CCC(C)(C)C[C@H]3C3=CCC5[C@@]6(C)CC[C@H](O[C@@H]7O[C@H](C(=O)O)[C@@H](O)[C@H](O)[C@H]7O[C@@H]7O[C@H](CO)[C@H](O)[C@H](O)[C@H]7O)[C@@](C)(C=O)C6CC[C@@]5(C)[C@]3(C)C[C@H]4O)O[C@H](C)[C@H](O[C@@H]3O[C@H](C)[C@H](O)[C@H](O)[C@H]3O)[C@@H]2O)[C@H](O)[C@H](O)[C@H]1O[C@@H]1OC[C@@H](O)[C@H](O[C@@H]2O[C@H](CO)[C@@H](O)[C@H](O)[C@H]2O)[C@H]1O` (stereo not given in full), the outcome was “inactive [at 6.45 µM]”.
As to `CC(C)=CCC/C(C)=C/CO[C@@H]1O[C@H](CO)[C@@H](O)[C@H](O)[C@H]1O`, the Potency result is “inactive”.
`O=C1NC2CCc3nc4ccccc4c(=O)n3C2=Nc2ccccc21` (stereo not given): the Potency result was “inactive”.
As for `COCCOc1cnc2ccn([C@H](C)c3nnc4c(F)cc(-c5cnn(C)c5)cn34)c(=O)c2c1`, the Potency entry is “inactive”.
